In the supplement of paper PMC9262897, “Low-cost anti-mycobacterial drug discovery using engineered E. coli” (Nature Communications, 2022) one finds growth data, which are given here for 20 compounds.

Where a name gives a salt, the structure may show the parent alone. ± gives the standard deviation of the averaged measurements.

The first assay relates to E. coli TESEC Mtb DapB. The assay can be described thus: growth (OD600 after 10 h); higher = more growth (less inhibition). The conditions noted are these: arabinose induction (level): High; compound 0.1 mM; raw OD600 reference: median of DMSO wells […], cell-free background 0.041. Here is the method: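 TESEC E. coli strains in which the native enzyme is deleted and replaced by arabinose-inducible Mtb Asd, DapB, CysH or TrpD, each grown in its selective medium. Strains were screened against the Prestwick library at 0.1 mM and 1% DMSO in 384-well format at low and high arabinose induction. Growth is read as OD600 after 10 h in triplicate.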
The compound `Oc1ncnc2[nH]ncc12` [Allopurinol] yielded a growth of 0.216 ± 0.019.

As for `OCCN1CCN(CC/C=C2/c3ccccc3Sc3ccc(Cl)cc32)CC1` [Zuclopenthixol dihydrochloride], the growth amounted to 0.179 ± 0.029.

`O=C1C(O)=C(O)C(=O)C(O)=C1O` [Tetrahydroxy-1,4-quinone hydrate] registered a growth of 0.206 ± 0.021.

`CN[C@H](CC(C)C)C(=O)N[C@H]1C(=O)N[C@@H](CC(N)=O)C(=O)N[C@H]2C(=O)N[C@H]3C(=O)N[C@H](C(=O)N[C@H](C(=O)O)c4cc(O)cc(O)c4-c4cc3ccc4O)[C@H](O)c3ccc(c(Cl)c3)Oc3cc2cc(c3O[C@@H]2O[C@H](CO)[C@@H](O)[C@H](O)[C@H]2O[C@H]2C[C@](C)(N)[C@H](O)[C@H](C)O2)Oc2ccc(cc2Cl)[C@H]1O` [Vancomycin hydrochloride] had a growth of 0.0659 ± 0.0035.

The compound `CC(C)NCC(O)COc1cccc2[nH]ccc12` (stereo not given) [Pindolol] yielded a growth of 0.201 ± 0.011.

On to `CCCCCNC(=N)N/N=C/c1c[nH]c2ccc(OC)cc12` [Tegaserod maleate], for which the growth worked out at 0.0474 ± 0.0015.

On to `C#C[C@]1(O)CC[C@H]2[C@@H]3CCC4=CCCC[C@@H]4[C@H]3CC[C@@]21C` [Lynestrenol], for which the growth turned out to be 0.174 ± 0.0039.

`Cn1c(=O)c2[nH]cnc2n(C)c1=O` [Aminophylline] came in with a growth of 0.226 ± 0.017.

With `CC1(C)O[C@@H]2C[C@H]3[C@@H]4CCC5=CC(=O)C=C[C@]5(C)[C@H]4[C@@H](O)C[C@]3(C)[C@]2(C(=O)CO)O1` [Desonide], the growth amounted to 0.181 ± 0.005.

`CNC(=O)c1c(I)c(C(=O)NCC(=O)Nc2c(I)c(C(=O)O)c(I)c(C(=O)NCCO)c2I)c(I)c(N(C)C(C)=O)c1I` [Ioxaglic acid] gave a growth of 0.198 ± 0.013.

As for `O=C(O)c1ccccc1Nc1cccc(C(F)(F)F)c1` [Flufenamic acid], the growth worked out at 0.117 ± 0.0058.

Compound `Cc1c(NC(=O)c2cccnc2)c(=O)n(-c2ccccc2)n1C` [Nifenazone] yielded a growth of 0.192 ± 0.0073.

For the compound `CCOC(=O)[C@@](C)(N)Cc1ccc(O)c(O)c1` [Methyldopate hydrochloride], the growth is 0.155 ± 0.01.

In turn, `C[C@]12CC[C@@H]3c4ccc(OS(=O)(=O)O)cc4CC[C@H]3[C@@H]1CCC2=O` [Estropipate] returned a growth of 0.194 ± 0.016.

In turn, `CCCCN(CCCC)CCCOC(=O)c1ccc(N)cc1` [Butacaine] gave a growth of 0.182 ± 0.0067.

Regarding `CN1CC2c3ccccc3Oc3ccc(Cl)cc3C2C1` (stereo not given) [Asenapine maleate], the growth amounted to 0.213 ± 0.0042.

The compound `CC(=O)OCC(=O)[C@@]1(O)CC[C@H]2[C@@H]3CCC4=CC(=O)CC[C@]4(C)[C@@]3(F)[C@@H](O)C[C@@]21C` [Fludrocortisone acetate] gave a growth of 0.188 ± 0.014.

The compound `CC[C@H](C)C(=O)O[C@H]1C[C@H](O)C=C2C=C[C@H](C)[C@H](CC[C@@H](O)C[C@@H](O)CC(=O)O)[C@H]21` [Pravastatin] had a growth of 0.209 ± 0.0069.

As to `C[C@H](O)C(=O)Nc1c(I)c(C(=O)NC(CO)CO)c(I)c(C(=O)NC(CO)CO)c1I` [Iopamidol], the growth came to 0.221 ± 0.0036.

For `CCC(NC(C)C)C(O)c1ccc(O)c(O)c1` (stereo not given) [Isoetharine mesylate salt], the growth came out at 0.187 ± 0.0097.

The same assay, now with this note: arabinose induction (level): Low; compound 0.1 mM; raw OD600 reference: median of DMSO wells 0.227, cell-free background 0.041.
Regarding `Oc1ncnc2[nH]ncc12` [Allopurinol], the growth came to 0.234 ± 0.016.

`OCCN1CCN(CC/C=C2/c3ccccc3Sc3ccc(Cl)cc32)CC1` [Zuclopenthixol dihydrochloride] had a growth of 0.186 ± 0.038.

`O=C1C(O)=C(O)C(=O)C(O)=C1O` [Tetrahydroxy-1,4-quinone hydrate] had a growth of 0.226 ± 0.0024.

Regarding `CN[C@H](CC(C)C)C(=O)N[C@H]1C(=O)N[C@@H](CC(N)=O)C(=O)N[C@H]2C(=O)N[C@H]3C(=O)N[C@H](C(=O)N[C@H](C(=O)O)c4cc(O)cc(O)c4-c4cc3ccc4O)[C@H](O)c3ccc(c(Cl)c3)Oc3cc2cc(c3O[C@@H]2O[C@H](CO)[C@@H](O)[C@H](O)[C@H]2O[C@H]2C[C@](C)(N)[C@H](O)[C@H](C)O2)Oc2ccc(cc2Cl)[C@H]1O` [Vancomycin hydrochloride], the growth was 0.0604 ± 0.0036.

`CC(C)NCC(O)COc1cccc2[nH]ccc12` (stereo not given) [Pindolol] registered a growth of 0.231 ± 0.048.

`CCCCCNC(=N)N/N=C/c1c[nH]c2ccc(OC)cc12` [Tegaserod maleate] gave a growth of 0.0486 ± 0.0013.

In turn, `C#C[C@]1(O)CC[C@H]2[C@@H]3CCC4=CCCC[C@@H]4[C@H]3CC[C@@]21C` [Lynestrenol] had a growth of 0.198 ± 0.027.

Compound `Cn1c(=O)c2[nH]cnc2n(C)c1=O` [Aminophylline] had a growth of 0.234 ± 0.023.

`CC1(C)O[C@@H]2C[C@H]3[C@@H]4CCC5=CC(=O)C=C[C@]5(C)[C@H]4[C@@H](O)C[C@]3(C)[C@]2(C(=O)CO)O1` [Desonide]: the growth came out at 0.248 ± 0.034.

Take `CNC(=O)c1c(I)c(C(=O)NCC(=O)Nc2c(I)c(C(=O)O)c(I)c(C(=O)NCCO)c2I)c(I)c(N(C)C(C)=O)c1I` [Ioxaglic acid]: the growth was determined as 0.211 ± 0.013.

In turn, `O=C(O)c1ccccc1Nc1cccc(C(F)(F)F)c1` [Flufenamic acid] gave a growth of 0.181 ± 0.046.

For `Cc1c(NC(=O)c2cccnc2)c(=O)n(-c2ccccc2)n1C` [Nifenazone], the growth worked out at 0.262 ± 0.065.

Compound `CCOC(=O)[C@@](C)(N)Cc1ccc(O)c(O)c1` [Methyldopate hydrochloride] returned a growth of 0.152 ± 0.016.

For `C[C@]12CC[C@@H]3c4ccc(OS(=O)(=O)O)cc4CC[C@H]3[C@@H]1CCC2=O` [Estropipate], the growth stood at 0.195 ± 0.013.

For `CCCCN(CCCC)CCCOC(=O)c1ccc(N)cc1` [Butacaine], the growth worked out at 0.208 ± 0.016.

`CN1CC2c3ccccc3Oc3ccc(Cl)cc3C2C1` (stereo not given) [Asenapine maleate] came in with a growth of 0.254 ± 0.026.

As for `CC(=O)OCC(=O)[C@@]1(O)CC[C@H]2[C@@H]3CCC4=CC(=O)CC[C@]4(C)[C@@]3(F)[C@@H](O)C[C@@]21C` [Fludrocortisone acetate], the growth stood at 0.242 ± 0.039.

With `CC[C@H](C)C(=O)O[C@H]1C[C@H](O)C=C2C=C[C@H](C)[C@H](CC[C@@H](O)C[C@@H](O)CC(=O)O)[C@H]21` [Pravastatin], the growth was 0.225 ± 0.025.

As to `C[C@H](O)C(=O)Nc1c(I)c(C(=O)NC(CO)CO)c(I)c(C(=O)NC(CO)CO)c1I` [Iopamidol], the growth was determined as 0.249 ± 0.028.

The compound `CCC(NC(C)C)C(O)c1ccc(O)c(O)c1` (stereo not given) [Isoetharine mesylate salt] gave a growth of 0.226 ± 0.031.
